# CHO-K1 Ca antag – nonselective inhibitor or artifact in parental CHO-K1 cells; ATP-induced calcium, Fluo-8 fluorescence; inhibition, % at 3 µM; actives 0.6% (n = 360,000); AID 602250;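 active means inhibition above a per-plate cutoff, the plate's mean sample inhibition plus 3 SD, cut at about 24% in these data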;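 further: 0% = DMSO plus EC80 ATP and 100% = DMSO alone without ATP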
# M1 antag – human CHRM1 antagonism; P11229; CHO-K1 hM1, Fluo-8 calcium fluorescence, ACh EC80 antagonist; inhibition, % at 3 µM; actives 1.3% (n = 360,000); AID 588852;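 active means percent inhibition above its own plate's cutoff, namely the mean of that plate's compound wells plus 3 SD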;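 further: peak over basal fluorescence ratio during 140 s after agonist addition; 0% = ACh EC80 plus DMSO and 100% = DMSO alone without agonist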
# Target sequence (P11229 whole entry, looked up): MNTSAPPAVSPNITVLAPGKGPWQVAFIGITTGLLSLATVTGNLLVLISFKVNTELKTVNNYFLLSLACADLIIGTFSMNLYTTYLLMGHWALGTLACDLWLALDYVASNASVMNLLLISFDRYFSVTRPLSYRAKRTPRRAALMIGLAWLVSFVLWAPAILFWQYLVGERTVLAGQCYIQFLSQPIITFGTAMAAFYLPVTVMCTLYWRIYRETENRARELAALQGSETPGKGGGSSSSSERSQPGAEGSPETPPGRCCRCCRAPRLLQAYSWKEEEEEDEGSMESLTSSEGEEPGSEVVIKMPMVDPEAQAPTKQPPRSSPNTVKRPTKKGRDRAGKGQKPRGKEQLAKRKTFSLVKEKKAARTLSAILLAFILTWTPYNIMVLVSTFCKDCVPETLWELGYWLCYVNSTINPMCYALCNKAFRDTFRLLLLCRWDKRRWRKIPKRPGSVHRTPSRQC
# CHO-K1 Ca ag – nonselective activator or artifact in parental CHO-K1 cells; AID 602248; activation, % at 3 µM; actives 0.48% (n = 360,000); Fluo-8 calcium fluorescence; scaled to maximal ATP response, vehicle zero; in the data active means activation above about 15%;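 further: untransfected CHO-K1 host cells lacking M1 receptor as counterscreen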
# CHRM1 agonist – human M1 muscarinic receptor agonism; P11229; CHO-K1 hM1, Fluo-8 calcium fluorescence, agonist mode; 0% DMSO, 100% acetylcholine EC100; activation, % at 3 µM; actives 0.33% (n = 360,000);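 active means activation above the run's mean compound activation plus 3 SD, cut at about 16% in these data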;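 further: peak over basal fluorescence ratio within a 140 s kinetic read after compound addition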
# M1 PAM parental – nonselective activator or artifact in parental CHO-K1 calcium assay | ATP EC20, Fluo-8 calcium fluorescence; 0% at ATP EC20, 100% at ATP max | activation, % at 3 µM | AID 602247 | actives 0.02% (n = 360,000);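 active means activation above the run cutoff, the mean activation of all test compounds plus 3 SD, cut at about 40% in these data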;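 further: peak over basal fluorescence ratio in a 140 s read after ATP addition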
# CHRM1 PAM – positive allosteric modulators of human M1 muscarinic receptor; P11229; CHO-K1 hM1, Fluo-8 calcium fluorescence, ACh EC20; 0% = ACh EC20, 100% = maximal ACh; activation, % at 3 µM; actives 0.088% (n = 360,000); in the data active means activation above about 19%, passing the limit was not always enough
# The depositor's hits bear a star; . = not tested or not shown. Only some compounds are listed: those with a hit (about 2.3% of all), similar ones and a draw of the others.
SMILES,CHO-K1 Ca antag,M1 antag,CHO-K1 Ca ag,CHRM1 agonist,M1 PAM parental,CHRM1 PAM
COc1ccccc1NS(=O)(=O)c1cc(NC(=O)c2ccc(Cl)nc2)ccc1Cl,3,28*,16*,-1,6,-20
COc1cccc(C(=O)Nc2ccccc2N2CCOCC2)c1,68*,-12,91*,-2,3,9
CCC1(CC)C(C#N)C(=O)NC(=O)C1C#N (stereo unspecified),-16,-10,1,-2,22,8
COc1ccc(C(=O)NNC(=S)NC(=O)c2cc(-c3ccccc3)nc3ccccc23)cc1,-20,-23,30*,3,6,5
COCc1cc(CN2CCCC(C(=O)c3cccc(C(F)(F)F)c3)C2)ccc1OC (stereo unspecified),-9,43*,2,-12,14,-31
O=C(O)C1CCN(S(=O)(=O)c2ccc3[nH]ccc3c2)CC1,26*,20,0,-3,-14,-7
COc1ccccc1N1CCN(C(=O)C2CCCN(S(=O)(=O)c3ccc4c(c3)oc(=O)n4C)C2)CC1 (stereo unspecified),14,26,21*,-3,-5,-24
COC(=O)c1ccc(C(=O)N2CCCC(C)(C(=O)NS(=O)(=O)C3CC3)C2)cc1 (stereo unspecified),-2,-19,0,-3,8,15
Cc1nonc1OCCNCCNc1ccccc1[N+](=O)[O-],27*,13,0,-1,-12,-9
O=C(C[n+]1cc(-c2ccc(Cl)c(Cl)c2)n2c1CCC2)N1c2ccccc2Sc2ccccc21,-4,100*,0,-8,26,-27
CCn1c(C)c(C(C)=O)c(NCc2ccccc2)nc1=S,17,51*,-1,-9,0,-22
O=C(Nc1nnc(S(=O)(=O)N2CCCCCC2)s1)c1ccccc1F,1,31*,4,0,-10,-16
COc1ccc(C(=O)C2CCCN(Cc3cccc4c3OCO4)C2)cc1OC (stereo unspecified),-8,29*,0,-13,9,-32
O=C(NC1CC2CCCC(C1)N2Cc1ccccc1)C1CCCCC1 (stereo unspecified),-10,38*,0,-5,28,-18
COc1ccc(OCC(=O)Nc2ccc3c(c2)nc(CCN2CCCCC2)n3C)cc1,-5,2,0,-5,20,-1
CCOc1ccc(S(=O)(=O)N2CCN(C(=O)c3cc(C4CC4)nn3-c3ccccc3)CC2)cc1,66*,69*,0,-7,9,-26
CC(=O)NC(c1ccccc1)c1nc(-c2cccc(C(F)(F)F)c2)cs1 (stereo unspecified),29*,-12,1,-4,-16,3
CCCC[n+]1ccn(-c2nc3ccccc3nc2[N-]S(=O)(=O)c2ccc(C)cc2)c1,-6,-7,0,1,13,3
Cc1cc(OCC(=O)Nc2ccc3oc(-c4ccncc4)nc3c2)ccc1Cl,-5,-6,0,-1,13,8
N#Cc1ccc(OCC(=O)OCC(=O)Nc2sccc2C(N)=O)cc1,-8,17,16*,3,-9,-4
O=C(CCC(=O)N(CC(=O)NC1CCCC1)C1CCCCC1)Nc1ccccn1,27*,3,0,-6,-14,4
CCCCOCCCNC(=O)C[C@@H]1C[C@@]2(C(=O)OC)CCCCC=C2N(Cc2cccc3ccccc23)C1=O,-9,.,2,.,-6,.
O=C(c1cc(Cl)cc(Cl)c1)N1CCC2CC1c1cc(N3CCCCC3)ccc12 (stereo unspecified),2,70*,0,-11,8,-33
Cc1onc(-c2ccccc2)c1C(O)c1ccc(F)cc1 (stereo unspecified),33*,42*,7,-6,-11,-23
O=C(NCc1ccccc1)c1cc(C2CCCN(S(=O)(=O)c3cccs3)C2)on1 (stereo unspecified),0,-2,1,-3,-6,0
SMILES,CHO-K1 Ca antag,M1 antag,CHO-K1 Ca ag,CHRM1 agonist,M1 PAM parental,CHRM1 PAM
CCOC(=O)c1ccc(NC(=S)N2CCSC2c2ccc(Cl)cc2)cc1 (stereo unspecified),13,45*,8,34*,6,2
O=S(=O)(c1ccc(Cl)cc1)N1CCN(C(=S)Nc2ccccc2F)CC1,-4,3,17*,1,8,8
CN1/C(=C\C(=O)c2ccco2)C(C)(C)c2ccccc21,39*,31*,14,0,1,-10
CCOC(=O)c1ccc(NC(=S)N2CCC(C(N)=O)CC2)cc1,-7,8,1,-10,18,-10
Cc1cccc(Cl)c1OCCCN1CCOCC1,-8,32*,0,-3,6,3
CCn1ncc(CN2CCCC(C(=O)c3cccc(OC(C)C)c3)C2)c1C (stereo unspecified),9,98*,0,-9,-5,-26
CCOc1cc(S(=O)(=O)NCc2cccs2)ccc1Cl,11,-4,1,-4,-1,-12
CC1(C)CC(=O)C(C=NCCN2CCN(CCCCS(=O)(=O)O)CC2)=C(O)C1,25*,4,0,-3,-8,2
CN(C)CCNC(=O)c1cccc(-c2cnc3c(NC=O)cc(/C=C/c4ccccc4)cn23)c1,-5,-11,0,-9,5,4
C=CCc1cc(Cl)ccc1OCCCNC(C)C,-2,13,2,-12,21,-9
COc1ccc(C(=O)N2CCN(c3nc4cc(C)cc(C)c4cc3C#N)CC2)cc1,-11,11,1,-8,6,-10
CC(C)(CO)NCc1cc(Br)ccc1OCc1ccccc1,-21,-1,1,-10,13,5
O=C(C1CC(c2ccc(F)cc2)=NO1)N1CCCCC1 (stereo unspecified),-12,3,0,-3,14,-2
C[C@H]1CN([C@@H](C)CO)C(=O)CCCn2cc(nn2)CO[C@@H]1CN(C)C(=O)Nc1cccc(F)c1,-14,-15,1,-2,16,10
CC(C)NC(=O)c1ccc(CN2CCc3ccccc3C2)cc1,5,45*,0,-9,4,-27
O=C(CCCSc1nc2ccccc2[nH]1)N1CCN(c2ccc([N+](=O)[O-])cc2)CC1,-13,43*,0,0,12,-18
CSCCC(NC(=O)c1ccc(Cl)c([N+](=O)[O-])c1)C(=O)N1CCN(C/C=C/c2ccccc2)CC1 (stereo unspecified),-11,2,0,20*,5,-2

# From PubChem
